# Assay results from the supplement of paper PMC10849652.
# About 7,900 targets were measured; listed, in parts, are those with a hit and a random draw of the rest. About 0.6% of all pairs of compound and target were hits. Values without a mark were called inactive.
# Legend:
# Experiment in all cases: log2 fold change, soluble protein after heating vs DMSO (PISA); higher = thermal stabilisation; K562 cells, 10 uM, 30 min; active = over 0.2 and 3.5 SD of the protein, either way, in both replicates (recomputed)
# IRAK-1-4 Inhibitor I = compound: C1COCCN1CCN2C3=CC=CC=C3N=C2NC(=O)C4=CC(=CC=C4)[N+](=O)[O-] [IRAK-1-4 Inhibitor I]
# Outline: (§1)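 Quantification of soluble protein used TMTpro 16plex LC-MS/MS, with channel sums equalised. Samples were the supernatant after 21,000xg for 90 min of pooled aliquots from K562 cells (2×10^6 cells/mL) treated with 10 μM compound for 30 min, heated for 3 min over 48°C-58°C, and extracted in PBS with 0.5% NP-40 at 4°C. Values, from duplicates, describe thermal stability against control samples on a log2 fold-change scale.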
# ibrutinib = compound: C=CC(=O)N1CCC[C@@H](n2nc(-c3ccc(Oc4ccccc4)cc3)c3c(N)ncnc32)C1 [ibrutinib]
# Outline: as §1
# [1] = compound: CC(=O)c1cnc2ccc(-c3cc(Cl)c(O)c(Cl)c3)nc2c1N[C@H]1CC[C@H](CN(C)C)CC1
# Outline: as §1
# ralimetinib = compound: CC(C)(C)Cn1c(N)nc2ccc(-c3[nH]c(C(C)(C)C)nc3-c3ccc(F)cc3)nc21 [ralimetinib]
# Outline: as §1
# [2] = compound: CC(C)(O)CC(=O)NCCn1ccc2ncnc(Nc3ccc(Oc4cccc(C(F)(F)F)c4)c(Cl)c3)c21
# Outline: as §1
# [3] = compound: CC(C)C1=C2N=C(C=C(N2N=C1)NCC3=CC=CC=C3)NCCCCCCN
# Outline: as §1
# [4] = compound: CC(C)C[C@@H](C=O)NC(=O)[C@H](CC(C)C)NC(=O)[C@H](CC(C)C)NC(=O)OCc1ccccc1
# Outline: as §1
# pinometostat = compound: CC(C)N(C[C@H]1O[C@@H](n2cnc3c(N)ncnc32)[C@H](O)[C@@H]1O)[C@H]1C[C@@H](CCc2nc3cc(C(C)(C)C)ccc3[nH]2)C1 [pinometostat]
# Outline: as §1
# [5] = compound: CC1=C(C(CC(=O)N1)C2=CC=C(C=C2)C(F)(F)F)C(=O)NC3=C(C=C4C(=C3)C=NN4)F
# Outline: as §1
# [6] = compound: CC1=C(C2=C(C=C1)C(=O)C3=CC=CC=C3N2CCCN)C
# Outline: as §1
# [7] = compound: CC1=C(C=C(C=C1)NC(=O)C2=CC(=CC=C2)C(C)(C)C#N)NC3=CC4=C(C=C3)N=CN(C4=O)C
# Outline: as §1
# [8] = compound: CC1=C(C=C(C=C1)NC(=O)C2=CC(=CC=C2)N(C)C)NC(=O)C3=CC=C(C=C3)O
# Outline: as §1
# [9] = compound: CC1=CC=C(C=C1)SC2=C3C=C(SC3=CN=C2)C(=O)N
# Outline: as §1
# [10] = compound: CC1=NC(=CC=C1)C2=C(N=C(N2)C(C)(C)C)C3=CC4=NC=CN=C4C=C3
# Outline: as §1
# Nexturastat A = compound: CCCCN(Cc1ccc(C(=O)NO)cc1)C(=O)Nc1ccccc1 [Nexturastat A]
# Outline: as §1
# vemurafenib = compound: CCCS(=O)(=O)Nc1ccc(F)c(C(=O)c2c[nH]c3ncc(-c4ccc(Cl)cc4)cc23)c1F [vemurafenib]
# Outline: as §1
# [11] = compound: CCCS(=O)(=O)Nc1ccc(F)c(C(=O)c2c[nH]c3ncc(Cl)cc23)c1F
# Outline: as §1
# [12] = compound: CCCc1cc(C)[nH]c(=O)c1CNC(=O)c1cc(-c2ccnc(N3CCN(C)CC3)c2)cc2c1cnn2C(C)C
# Outline: as §1
# givinostat = compound: CCN(CC)Cc1ccc2cc(COC(=O)Nc3ccc(C(=O)NO)cc3)ccc2c1 [givinostat]
# Outline: as §1
# barasertib = compound: CCN(CCCOc1ccc2c(Nc3cc(CC(=O)Nc4cccc(F)c4)[nH]n3)ncnc2c1)CCOP(=O)(O)O [barasertib]
# Outline: as §1
# Sequence of UniProt Q9BY42 (Q9BY42 whole entry, looked up): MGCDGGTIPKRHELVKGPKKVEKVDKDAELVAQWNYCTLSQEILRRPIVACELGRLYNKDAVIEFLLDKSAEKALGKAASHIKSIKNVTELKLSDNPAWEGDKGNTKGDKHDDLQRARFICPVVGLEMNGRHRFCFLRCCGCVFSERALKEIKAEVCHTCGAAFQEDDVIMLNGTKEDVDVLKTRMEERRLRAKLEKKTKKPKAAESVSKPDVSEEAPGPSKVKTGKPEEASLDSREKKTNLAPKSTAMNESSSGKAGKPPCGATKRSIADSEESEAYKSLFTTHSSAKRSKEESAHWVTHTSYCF
# Sequence of UniProt P46063 (P46063 whole entry, looked up): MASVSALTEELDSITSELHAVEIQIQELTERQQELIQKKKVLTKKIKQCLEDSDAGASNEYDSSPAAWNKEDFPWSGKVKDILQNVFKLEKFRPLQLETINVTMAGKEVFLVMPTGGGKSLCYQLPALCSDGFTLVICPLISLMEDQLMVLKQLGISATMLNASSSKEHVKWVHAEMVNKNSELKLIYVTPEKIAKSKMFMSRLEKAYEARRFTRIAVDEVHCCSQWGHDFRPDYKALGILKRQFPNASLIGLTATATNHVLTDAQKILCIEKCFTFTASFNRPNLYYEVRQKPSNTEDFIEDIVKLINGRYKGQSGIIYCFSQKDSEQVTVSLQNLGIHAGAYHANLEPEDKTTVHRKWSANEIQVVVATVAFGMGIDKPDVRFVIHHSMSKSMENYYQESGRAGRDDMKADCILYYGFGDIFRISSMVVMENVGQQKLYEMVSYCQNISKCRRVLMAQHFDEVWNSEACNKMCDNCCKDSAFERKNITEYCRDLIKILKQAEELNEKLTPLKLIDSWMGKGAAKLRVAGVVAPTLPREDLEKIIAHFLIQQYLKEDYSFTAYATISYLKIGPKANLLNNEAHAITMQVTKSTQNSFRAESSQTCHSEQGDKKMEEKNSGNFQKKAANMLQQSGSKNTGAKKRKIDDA
# Sequence of UniProt Q9NW64 (Q9NW64 whole entry, looked up): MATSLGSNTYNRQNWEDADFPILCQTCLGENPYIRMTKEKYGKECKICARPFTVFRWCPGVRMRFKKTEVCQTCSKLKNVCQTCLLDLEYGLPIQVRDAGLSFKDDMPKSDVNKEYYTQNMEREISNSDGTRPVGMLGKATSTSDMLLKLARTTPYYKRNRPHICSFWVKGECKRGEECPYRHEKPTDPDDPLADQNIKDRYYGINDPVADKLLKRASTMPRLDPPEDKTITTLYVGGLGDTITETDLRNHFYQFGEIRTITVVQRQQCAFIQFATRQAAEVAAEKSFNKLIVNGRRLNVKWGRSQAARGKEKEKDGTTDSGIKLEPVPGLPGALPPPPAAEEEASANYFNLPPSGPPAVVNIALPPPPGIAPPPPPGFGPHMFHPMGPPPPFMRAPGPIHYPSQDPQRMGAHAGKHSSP
# Sequence of UniProt Q86VR2 (Q86VR2 whole entry, looked up): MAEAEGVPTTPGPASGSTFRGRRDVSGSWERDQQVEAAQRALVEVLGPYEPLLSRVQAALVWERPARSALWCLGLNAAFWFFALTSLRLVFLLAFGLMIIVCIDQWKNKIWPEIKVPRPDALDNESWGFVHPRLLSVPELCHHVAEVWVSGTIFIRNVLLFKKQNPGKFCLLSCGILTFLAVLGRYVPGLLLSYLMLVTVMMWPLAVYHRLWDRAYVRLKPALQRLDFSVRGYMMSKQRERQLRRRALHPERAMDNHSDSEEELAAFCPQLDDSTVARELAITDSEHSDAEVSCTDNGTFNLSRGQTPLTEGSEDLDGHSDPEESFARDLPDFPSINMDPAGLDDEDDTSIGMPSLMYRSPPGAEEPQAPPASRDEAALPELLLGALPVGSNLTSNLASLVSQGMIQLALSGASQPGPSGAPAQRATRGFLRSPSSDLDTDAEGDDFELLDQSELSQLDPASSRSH
# Sequence of UniProt Q9H082 (Q9H082 whole entry, looked up): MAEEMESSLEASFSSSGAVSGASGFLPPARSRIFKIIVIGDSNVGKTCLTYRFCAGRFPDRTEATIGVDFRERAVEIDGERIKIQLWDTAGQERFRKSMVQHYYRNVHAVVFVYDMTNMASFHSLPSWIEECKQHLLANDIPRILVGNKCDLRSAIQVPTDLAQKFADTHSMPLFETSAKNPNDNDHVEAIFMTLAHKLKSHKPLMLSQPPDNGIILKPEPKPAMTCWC
Target,log2 fold change (IRAK-1-4 Inhibitor I),log2 fold change (ibrutinib),log2 fold change [1],log2 fold change (ralimetinib),log2 fold change [2],log2 fold change [3],log2 fold change [4],log2 fold change (pinometostat),log2 fold change [5],log2 fold change [6],log2 fold change [7],log2 fold change [8],log2 fold change [9],log2 fold change [10],log2 fold change (Nexturastat A),log2 fold change (vemurafenib),log2 fold change [11],log2 fold change [12],log2 fold change (givinostat),log2 fold change (barasertib)
RTF2 (UniProt Q9BY42),0,-0.096,-0.017,-0.022,0.032,0.164,0.098,-0.059,-0.025,-0.054,0,-0.028,0.019,0.04,0.004,0.129,0.044,-0.019,0.017,0.072
RECQL (UniProt P46063),0.013,0.002,-0.023,-0.024,-0.039,-0.033,-0.02,-0.013,-0.031,0.266 (active),0.028,-0.012,0.011,0.039,-0.002,-0.009,0.063,-0.007,0.038,-0.002
RAB33B (UniProt Q9H082),0.072,0.016,-0.019,-0.092,0.027,0.113,0.112,-0.015,-0.011,-0.002,-0.028,-0.026,-0.028,-0.071,-0.004,-0.083,-0.038,-0.065,-0.012,0.031
RPS16 (UniProt P62249),-0.137,0.036,0.054,0.032,0.011,-0.02,0.035,0.102,0.057,-0.6 (active),0.028,-0.016,-0.087,-0.035,0.11,-0.073,-0.103,0.337,-0.046,-0.053
RPS25 (UniProt P62851),-0.08,0.01,0.069,0.073,0.033,-0.028,0.054,0.184,0.006,-0.533 (active),0.009,0,-0.03,0,0.11,-0.08,-0.102,0.06,0.042,-0.075
RPS19 (UniProt P39019),-0.085,0.052,0.05,0.064,0.03,-0.025,0.039,0.084,0.026,-0.523 (active),0.008,0.007,-0.054,-0.009,0.121,-0.07,-0.066,-0.039,0.013,-0.083
RBM22 (UniProt Q9NW64),0.014,-0.032,0.029,0.048,0.071,0.068,0.104,0.015,0.041,0.124,-0.049,0.031,-0.056,-0.014,0.052,0.003,-0.004,-0.038,0.018,-0.006
RETREG3 (UniProt Q86VR2),0.117,-0.002,-0.01,-0.036,-0.04,-0.167,0.007,0.035,-0.024,-0.016,-0.006,0.014,0.148,0.13,0.062,0.043,0.055,-0.044,-0.048,0.023
